Bioassay records as filed in PubChem BioAssay.
An excerpt weighted towards active compounds, which were near 4.1% of everything screened.
Bfl-1 A1 inh – caspase 3/7 activation in MEF A1-2A-BIM cells, primary screen, A1 inhibitor project, cell-based, luminescence, HTS | caspase activation, % (no concentration beside the values) | Caspase-Glo 3/7 luminescence, 3 h; percent of clofoctol response, vehicle zero | hit rate 0.066% among 330,000 | AID 2462, 2010;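 active = over half of replicate activation scores above 10%, or exactly half above 10 with the replicate mean above 10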
Beta cell apopt – inhibitors of cytokine-induced beta cell apoptosis, primary screen, luminescence; INS-1E cytokine-induced death, ATP luminescence, 48 h; percent of positive-control rescue, neutral wells zero; hit rate 0.8% among 300,000; protection from apoptosis, % (concentration not given with the values);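 active = Every replicate reaches about 75%, or at least half do and their mean reaches it too, limit read from the data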;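 note: 0% = cytokine-treated negative control wells and 100% = positive control rescue; higher means more ATP so stronger rescue from cytokine killing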
Mdm2 MdmX PPI – inhibitors of human Mdm2-MdmX association, primary screen, cell-based, luminescence, split luciferase, SaOS-2, uHTS | SaOS-2 split-luciferase Mdm2/MdmX complementation | inhibition, % at 8 µM | AID 485346, 2010 | Protein Mdm4 (Homo sapiens) + E3 ubiquitin-protein ligase Mdm2 (Homo sapiens), … | hit rate 3% among 330,000;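 active = inhibition of at least 50% at 8 µM in the primary screen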
Target sequence (O15151 whole entry, looked up): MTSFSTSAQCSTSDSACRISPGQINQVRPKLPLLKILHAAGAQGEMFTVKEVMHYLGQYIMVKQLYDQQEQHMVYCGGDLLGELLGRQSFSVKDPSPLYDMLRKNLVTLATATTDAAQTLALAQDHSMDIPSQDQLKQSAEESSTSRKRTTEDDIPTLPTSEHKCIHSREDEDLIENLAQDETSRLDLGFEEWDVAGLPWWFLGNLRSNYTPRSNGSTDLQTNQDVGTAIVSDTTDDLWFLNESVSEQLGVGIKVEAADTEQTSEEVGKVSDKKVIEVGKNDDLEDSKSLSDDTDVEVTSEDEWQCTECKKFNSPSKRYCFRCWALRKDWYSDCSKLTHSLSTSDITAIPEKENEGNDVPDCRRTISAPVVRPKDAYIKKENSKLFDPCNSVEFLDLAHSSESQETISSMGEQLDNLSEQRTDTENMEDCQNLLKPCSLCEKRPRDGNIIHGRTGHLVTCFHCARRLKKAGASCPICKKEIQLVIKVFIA
Target sequence (Q00987 whole entry, looked up): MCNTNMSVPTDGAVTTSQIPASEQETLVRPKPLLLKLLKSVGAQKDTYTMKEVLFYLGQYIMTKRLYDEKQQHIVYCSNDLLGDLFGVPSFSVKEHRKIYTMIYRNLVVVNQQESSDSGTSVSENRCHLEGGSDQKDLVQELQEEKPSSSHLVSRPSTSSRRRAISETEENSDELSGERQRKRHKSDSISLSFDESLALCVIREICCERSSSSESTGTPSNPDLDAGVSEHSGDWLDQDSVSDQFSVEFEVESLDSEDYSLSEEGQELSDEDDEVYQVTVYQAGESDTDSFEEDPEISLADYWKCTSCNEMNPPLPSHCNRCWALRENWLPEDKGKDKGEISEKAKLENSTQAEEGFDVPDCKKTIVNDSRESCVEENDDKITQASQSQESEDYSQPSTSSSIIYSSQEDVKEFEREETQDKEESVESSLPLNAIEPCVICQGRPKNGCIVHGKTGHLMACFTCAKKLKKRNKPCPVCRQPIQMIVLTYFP
CSC inhib – cancer stem cell viability inhibitors, primary screen, luminescence | inhibition, % at 7.5 µM | hit rate 1.1% among 300,000 | cancer stem cell-like cells viability | AID 2717, 2010; in the data active = inhibition above about 75%; tested in HMLE shEcad cells
aSyn UTR inh – MLPCN primary screen, SNCA 5' untranslated region | inhibition, % (tested at 7.5 µM) | alpha-synuclein 5'UTR reporter, inhibitor activity | AID 1813, 2009 | hit rate 0.82% among 300,000; in the data active = inhibition above about 60%;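 note: H4 neuroglioblastoma cells stably carrying SNCA 5'UTR luciferase fusion; 0% = DMSO wells and 100% = positive control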
Mdm2 MdmX conf – Mdm2-MdmX complex disruptors, retested hits, confirmation, luminescence, single concentration; inhibition, % at 8 µM; AID 489028, 2010; Mdm2-MdmX binding, luminescent assay; hit rate 55% among 10,000; shares compounds with Mdm2 MdmX PPI; in the data active = inhibition above about 40%
Full FLuc ctr – full-length luciferase signal inhibition, confirmation, counter-screen for Mdm2/MdmX interaction inhibitor project, cell-based, single concentration, SaOS-2. inhibition, % at 8 µM. SaOS-2 full-length luciferase counterscreen, luminescence. shares compounds with Mdm2 MdmX PPI. hit rate 77% among 6,200;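 active = mean inhibition at 8 µM reaching about 37%, which flags the compound as non-specific, limit read from the data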;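 note: p53-null SaOS-2 cells with luciferase driven by a doxycycline-inducible promoter; compound on cells about two nights before reading with doxycycline added after day one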
* = called active by the depositor; / = no result given; ! = repeats disagree.

SMILES	Bfl-1 A1 inh	Beta cell apopt	Mdm2 MdmX PPI	CSC inhib	aSyn UTR inh	Mdm2 MdmX conf	Full FLuc ctr
Cc1cc(N2CCCCC2)nc(NCc2ccccc2)n1	-0.7	52.1	64.7*	/	-10.3	44.7*	60.6*
Nc1ccn([C@@H]2O[C@H](CO)[C@@H](O)C2O)c(=O)n1 (stereo not given in full)	0.4	/	65.1*	51.6	72.3*	70.0*	46.6*
COc1cc(C(=O)N/N=C(\C)c2ccc3c(c2)OCO3)cc(OC)c1OC	-0.4	-1.3	49.9	53.1	11.3	/	/
O=C(CCN1C(=O)/C(=C/c2ccccc2Cl)SC1=S)NNC(=O)c1cccnc1	-0.4	-1.3	2.4	-2.4	-21.3	/	/
COC(=O)c1ccccc1S(=O)(=O)C(C)(C)C	-0.6	-6.6	2.2	-6.2	-12.5	/	/
CC(=O)N1CC(=O)N=C1SCC(=O)Nc1nc(-c2ccccc2)c(-c2ccccc2)s1	1.7	/	57.1*	33.2	-40.0	9.9	/
COc1ccc2c(c1)c(=O)oc1c(C)c(OCC(=O)N3CCc4ccccc4C3)ccc12	-0.1	-3.0	52.7*	6.3	10.3	13.2	/
CCN(CC(=O)NCc1ccc(Cl)cc1)C(=O)COc1ccc(Cl)cc1Br	1.4	1.6	17.4	-8.9	19.0	/	/
COc1cc(OC)cc(C(=O)NC(=S)Nc2nc(-c3cc4ccccc4o3)cs2)c1	-0.7	3.6	64.8*	6.2	-22.1	0.3	/
O=C(CCN1C(=O)/C(=C\C=C\c2ccccc2)SC1=S)Nc1cccc(C(=O)O)c1	1.9	-15.8	-35.7	20.2	-4.0	/	/
CC1CCCN(c2nc(-c3cccnc3)nc3scc(-c4ccccc4)c23)C1 (stereo not given)	0.1	55.9	15.1	-3.3	-28.9	/	/
Cc1ccc(C)c2[nH]c(=O)c(CN(CCN3CCCC3)C(=O)Nc3cccc(Cl)c3)cc12	-0.4	-7.8	55.4*	/	5.5	36.0	38.1*
Cc1nc(SCc2nc3ccccc3[nH]2)c2oc3cc(Br)ccc3c2n1	-1.7	1.4	65.2*	15.3	/	11.9	/
CCN(CC)c1ccc(/C=N\NC(=O)c2cccc3cc[nH]c23)cc1	0.5	-15.6	50.2*	0.5	14.7	39.2	/
O=C(CSCc1cc(=O)n2nc(C3CC3)sc2n1)Nc1ccc(F)cc1	0.4	-15.3	-5.4	0.7	30.2	/	/
COC(=O)N1CCc2c(sc(NC(=O)C3=COCCO3)c2C#N)C1	0.6	/	55.7*	-12.3	-125.6	75.5*	65.7*
Cc1ccc(C(=O)OCn2ncc(Cl)c(Cl)c2=O)cc1	0.3	100.7*	90.0*	/	43.1	100.2*	0.6
CN(c1ccccc1)S(=O)(=O)c1cccc(C(=O)OCC(=O)Nc2ccc(C(N)=O)cc2)c1	0.2	-1.8	25.4	-11.3	/	/	/
CNCCC(Oc1ccc(C(F)(F)F)cc1)c1ccccc1 (stereo not given)	-0.7	10.0	50.8*	6.5	4.8	17.2	/
CCCCOc1ccc(C(=O)N2CCNC(=O)C2)cc1	-0.8	-8.1	21.1	/	-5.8	/	/
COC(=O)c1ccc2c(=O)[nH]c(COC(=O)c3c(-c4ccccc4)noc3C)nc2c1	1.0	-1.7	19.4	-12.9	13.4	/	/
CCN(CC)S(=O)(=O)c1ccc(OCC(=O)NC(=O)Cc2ccccc2)c([N+](=O)[O-])c1	-0.8	-5.5	32.9	7.4	/	/	/
Cc1ccc(-c2nnc3c(C(F)(F)F)nc4ccccc4n23)cc1	-0.8	3.6	53.6*	-6.5	70.6*	14.8	/
CC1=NN(c2ccc(C)cc2)C(=O)/C1=C/c1ccc(-c2cc([N+](=O)[O-])ccc2O)o1	/	/	66.5*	/	3.7	31.4	/
O=C(NCC1CCCCC1)C1(CC2CC(c3cccc(Br)c3)=NO2)CCNCC1 (stereo not given)	1.5	/	78.7*	-3.7	2.7	33.5	/
SMILES	Bfl-1 A1 inh	Beta cell apopt	Mdm2 MdmX PPI	CSC inhib	aSyn UTR inh	Mdm2 MdmX conf	Full FLuc ctr
CC(=O)C(Cc1ccccc1)NC(=O)CCl (stereo not given)	-0.7	5.2	39.1	/	8.6	/	/
CN(C(=O)COC(=O)C1CSC2(C)CCC(=O)N12)c1ccccc1 (stereo not given)	0.8	/	3.7	-12.5	-5.6	/	/
NS(=O)(=O)c1ccc(NC(=O)c2cc(-c3cccs3)nc3ccccc23)cc1	-1.2	9.9	87.0*	10.4	9.8	29.6	/
COc1ccc(NC(=O)C(=O)NCCC2CCCCN2S(=O)(=O)c2ccccc2)cc1 (stereo not given)	-0.6	/	55.1*	3.1	-49.0	78.7*	56.1*
Cc1ccc(OCCSCc2nnc(NC(=O)Nc3cccc(Cl)c3)s2)cc1	-0.6	5.9	91.5*	51.3	-3.9	81.6*	96.7*
CC(C)(C)C(=O)Nc1ccc(C(=O)NCc2cccnc2)cc1	-0.1	1.5	0.6	20.4	-24.6	/	/
O=C(CSc1nnc(-c2cccnc2)o1)N1CCCCC1	-0.4	3.1	-10.4	7.6	-21.9	/	/
CCOC(=O)c1ccc(S(=O)(=O)N2CCC(C(=O)NCC3CCCCC3)CC2)cc1	0.9	-4.1	12.2	-4.8	/	/	/
COc1cc([N+](=O)[O-])cc(/C=N/NC(=O)C(C)Nc2cccc(C)c2)c1O (stereo not given)	-0.5	/	36.1	/	11.0	/	/
CCOC(=O)c1sc(NC(=O)c2cc(-c3ccccc3)nc3ccccc23)c(C#N)c1C	0.9	45.4	94.1*	52.7	35.1	90.6*	47.1*
CCn1c(=O)cc(C(=O)OC)sc1=Nc1ccc(F)c(F)c1	-0.6	-3.5	19.2	11.0	-18.3	/	/
CCCCC(=O)Nc1ccc2c3c(cccc13)C(=O)N2CC	-1.5	-5.2	55.1*	3.8	-8.9	36.8	59.3*
COc1cc(-c2nc3cnccn3c2Nc2ccc(C)cc2)ccc1O	-4.2	-24.4	68.9*	-22.0	22.1	7.8	/
Oc1ccc(N=Nc2ccccc2C(F)(F)F)c2cccnc12	-0.5	90.1*	83.3*	99.5*	71.6*	85.8*	23.3
FC(F)(F)c1cc(CCN2CCNC[C@@H]2Cc2ccccc2)cc(C(F)(F)F)c1	-0.5	18.2	50.7*	77.0*	-22.0	19.8	/
CN(C)CCNC(=O)/C(=C/c1ccc(-c2ccc(Cl)cc2)o1)NC(=O)c1ccccc1	0.3	0.0	/	21.4	-16.0	/	/
CCOC(=O)COc1ccc(/C=C/[N+](=O)[O-])c(OCC(=O)OCC)c1	0.0	9.9	100.2*	5.8	-20.6	70.3*	23.7
